Results from PubChem BioAssay AID1159580 (chemical genetic matrix, 2015).
Hit rate of the full screen: of about 5,500 compounds, about 2,000 (36%) were called active. Roughly 18% stayed inconclusive and do not appear here. No stated cut-off is given here; in the data, active means normalized growth mostly below about 0.91 (no sharp cut-off); inconclusive means no clear call, values can overlap the other calls; inactive means mostly above about 0.92. The list shows a part of the results.

Assay: chemical genetic growth profiling, strain panel (AID 1159580);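 further: tested at 20 µM; growth read once vehicle control cultures reached saturation at 30 °C; 1 = growth at the plate median or of vehicle wells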
Details: S. cerevisiae deletion strains, growth OD

Measured: normalized growth

NC(=O)c1cccnc1
inactive: locus YAL021C, strain ccr4, stronger effect = lower value 0.969 | locus YAL026C, strain drs2, stronger effect = lower value 0.979 | locus YAL030W, strain snc1, stronger effect = lower value 0.958 | locus YBL061C, strain skt5, stronger effect = lower value 0.971 | locus YBR009C, strain hhf1, stronger effect = lower value 0.974 | locus YBR023C, strain chs3, stronger effect = lower value 0.98 | locus YBR171W, strain sec66, stronger effect = lower value 0.968 | locus YBR231C, strain swc5, stronger effect = lower value 0.995 | locus YBR279W, strain paf1, stronger effect = lower value 0.991 | locus YCL011C, strain gbp2, stronger effect = lower value 0.979 | locus YCL016C, strain dcc1, stronger effect = lower value 0.978 | locus YCL061C, strain MRC1, stronger effect = lower value 0.986 | locus YCL069W, strain vba3, stronger effect = lower value 0.986 | locus YCR088W, strain abp1, stronger effect = lower value 0.97 | locus YDL005C, strain med2, stronger effect = lower value 0.966 | locus YDL040C, strain nat1, stronger effect = lower value 0.992 | locus YDR001C, strain nth1, stronger effect = lower value 0.972 | locus YDR069C, strain doa4, stronger effect = lower value 0.972 | locus YDR137W, strain rgp1, stronger effect = lower value 0.994 | locus YDR159W, strain sac3, stronger effect = lower value 0.97 | locus YDR195W, strain ref2 0.996 | locus YDR297W, strain sur2, stronger effect = lower value 0.975 | locus YDR334W, strain swr1, stronger effect = lower value 0.928 | locus YDR335W, strain msn5, stronger effect = lower value 0.975 | locus YDR392W, strain spt3, stronger effect = lower value 0.985 | locus YEL003W, strain gim4, stronger effect = lower value 0.975 | locus YEL037C, strain rad23, stronger effect = lower value 0.987 | locus YEL061C, strain CIN8 (second series), stronger effect = lower value 0.983 | locus YER015W, strain faa2, stronger effect = lower value 0.992 | locus YER016W, strain bim1, stronger effect = lower value 0.981 | locus YER111C, strain swi4, stronger effect = lower value 0.985 | locus YER155C, strain BEM2 (second series), stronger effect = lower value 0.98 | locus YFR010W, strain ubp6, stronger effect = lower value 0.971 | locus YGL167C, strain pmr1, stronger effect = lower value 0.984 | locus YGL173C, strain kem1, stronger effect = lower value 0.957 | locus YGL227W, strain vid30, stronger effect = lower value 0.959 | locus YGL240W, strain doc1, stronger effect = lower value 0.963 | locus YGL253W, strain hxk2, stronger effect = lower value 0.998 | locus YHR013C, strain ard1, stronger effect = lower value 0.972 | locus YHR027C, strain rpn1, stronger effect = lower value 0.959 | locus YHR030C, strain SLT2, stronger effect = lower value 0.971 | locus YHR079C, strain IRE1, stronger effect = lower value 0.961 | locus YHR142W, strain chs7, stronger effect = lower value 0.976 | locus YJL092W, strain hpr5, stronger effect = lower value 0.982 | locus YJL095W, strain BCK1 (second series), stronger effect = lower value 0.979 | locus YJL095W, strain BCK1, stronger effect = lower value 0.974 | locus YJL115W, strain asf1, stronger effect = lower value 0.96 | locus YJL129C, strain trk1, stronger effect = lower value 0.996 | locus YJL154C, strain vps35, stronger effect = lower value 0.964 | locus YJL164C, strain tpk1, stronger effect = lower value 0.992 | locus YJL166W, strain qcr8, stronger effect = lower value 0.978 | locus YJL187C, strain SWE1, stronger effect = lower value 0.982 | locus YJR066W, strain TOR1, stronger effect = lower value 0.928 | locus YKL160W, strain elf1, stronger effect = lower value 0.991 | locus YKR026C, strain gcn3, stronger effect = lower value 0.976 | locus YKR091W, strain srl3, stronger effect = lower value 0.986 | locus YLL001W, strain dnm1, stronger effect = lower value 0.991 | locus YLL026W, stronger effect = lower value 0.951 | locus YLL041C, strain sdh2, stronger effect = lower value 0.982 | locus YLR027C, strain aat2, stronger effect = lower value 0.948 | locus YLR113W, strain HOG1, stronger effect = lower value 0.973 | locus YLR221C, strain rsa3, stronger effect = lower value 0.974 | locus YLR258W, strain gsy2, stronger effect = lower value 0.984 | locus YLR262C, strain YPT6 (second series), stronger effect = lower value 0.965 | locus YLR320W, strain mms22, stronger effect = lower value 1 | locus YLR342W, strain FKS1, stronger effect = lower value 0.983 | locus YLR357W, strain rsc2, stronger effect = lower value 0.979 | locus YLR370C, strain arc18, stronger effect = lower value 0.986 | locus YLR384C, strain iki3, stronger effect = lower value 0.987 | locus YML120C, strain ndi1, stronger effect = lower value 0.982 | locus YMR058W, strain fet3, stronger effect = lower value 0.979 | locus YMR125W, strain sto1, stronger effect = lower value 0.963 | locus YMR129W, stronger effect = lower value 0.99 | locus YMR205C, strain PFK2, stronger effect = lower value 0.962 | locus YMR231W, strain pep5, stronger effect = lower value 0.978 | locus YNL071W, strain lat1, stronger effect = lower value 0.975 | locus YNL183C, strain NPR1, stronger effect = lower value 0.949 | locus YNL209W, strain ssb2, stronger effect = lower value 0.979 | locus YNL248C, strain rpa49, stronger effect = lower value 0.973 | locus YNL322C, strain KRE1 (second series), stronger effect = lower value 0.98 | locus YNR049C, strain mso1, stronger effect = lower value 0.966 | locus YOR001W, strain rrp6, stronger effect = lower value 0.983 | locus YOR070C, strain gyp1, stronger effect = lower value 0.983 | locus YOR080W, strain dia2, stronger effect = lower value 0.978 | locus YOR083W, strain WHI5, stronger effect = lower value 0.986 | locus YOR106W, strain vam3, stronger effect = lower value 0.986 | locus YOR231W, strain MKK1, stronger effect = lower value 0.975 | locus YOR265W, strain rbl2, stronger effect = lower value 0.983 | locus YOR270C, strain vph1, stronger effect = lower value 0.978 | locus YOR290C, strain snf2, stronger effect = lower value 0.996 | locus YPL051W, strain arl3, stronger effect = lower value 0.999 | locus YPL078C, strain atp4, stronger effect = lower value 0.98 | locus YPL106C, strain sse1, stronger effect = lower value 0.927 | locus YPL240C, strain hsp82, stronger effect = lower value 0.978 | locus YPL256C, strain CLN2, stronger effect = lower value 0.992
